Data from ChEMBL document CHEMBL4808148, “HDAC6 screening dataset using tau-based substrate in an enzymatic assay yields selective inhibitors and activators” (2021).
Where “and” joins values, the source holds several entries; their conditions need not be identical. Equal values may be shown once. The whole screen tested about 5,600 compounds, of which about 390 (7%) showed an effect of 50% or more. The list comes from a sample in which strong results are over-represented; it also holds similar structures and randomly drawn compounds.

Biological target: T1, Protein deacetylase HDAC6 (Homo sapiens) (UniProt Q9UBN7)
T1 sequence (whole entry): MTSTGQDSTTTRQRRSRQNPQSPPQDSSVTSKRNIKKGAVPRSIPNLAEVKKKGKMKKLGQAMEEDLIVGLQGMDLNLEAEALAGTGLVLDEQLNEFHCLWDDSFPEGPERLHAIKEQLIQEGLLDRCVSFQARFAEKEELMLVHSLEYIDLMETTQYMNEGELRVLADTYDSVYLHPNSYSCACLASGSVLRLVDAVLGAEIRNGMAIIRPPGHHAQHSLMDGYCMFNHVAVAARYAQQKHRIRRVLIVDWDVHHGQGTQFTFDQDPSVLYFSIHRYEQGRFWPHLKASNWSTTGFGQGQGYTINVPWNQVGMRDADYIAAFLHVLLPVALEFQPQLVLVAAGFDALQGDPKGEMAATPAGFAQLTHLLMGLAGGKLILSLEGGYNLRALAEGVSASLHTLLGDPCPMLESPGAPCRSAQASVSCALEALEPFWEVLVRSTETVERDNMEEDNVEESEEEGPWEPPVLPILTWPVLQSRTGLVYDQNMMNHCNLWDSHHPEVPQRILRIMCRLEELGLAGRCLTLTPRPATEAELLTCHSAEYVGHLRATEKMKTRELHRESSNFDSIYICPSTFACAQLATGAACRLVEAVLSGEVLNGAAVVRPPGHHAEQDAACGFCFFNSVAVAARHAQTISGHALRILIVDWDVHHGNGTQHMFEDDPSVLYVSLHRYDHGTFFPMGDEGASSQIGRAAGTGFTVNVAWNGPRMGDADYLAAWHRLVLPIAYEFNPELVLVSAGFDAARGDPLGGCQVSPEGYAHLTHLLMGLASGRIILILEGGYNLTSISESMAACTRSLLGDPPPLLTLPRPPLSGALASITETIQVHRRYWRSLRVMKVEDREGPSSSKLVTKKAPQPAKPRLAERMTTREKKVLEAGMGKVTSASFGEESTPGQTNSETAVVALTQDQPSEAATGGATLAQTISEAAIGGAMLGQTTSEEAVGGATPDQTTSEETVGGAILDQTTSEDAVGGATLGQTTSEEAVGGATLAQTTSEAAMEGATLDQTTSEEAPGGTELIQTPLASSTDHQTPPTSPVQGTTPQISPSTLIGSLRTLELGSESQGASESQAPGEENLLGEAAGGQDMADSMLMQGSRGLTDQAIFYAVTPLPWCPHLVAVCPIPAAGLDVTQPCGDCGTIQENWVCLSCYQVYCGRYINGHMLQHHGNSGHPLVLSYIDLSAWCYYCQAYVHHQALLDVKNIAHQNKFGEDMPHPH
Conditions: at 10 µM

Structure (SMILES)	inhibition
Cc1c(CN(C)C(=O)/C=C/c2cnc3c(c2)CCC(=O)N3)oc2ccccc12	77.1%
CCCN(CCC)C(=O)C(CCC(=O)OCCCN1CCN(CCOC(=O)Cc2c(C)n(C(=O)c3ccc(Cl)cc3)c3ccc(OC)cc23)CC1)NC(=O)c1ccccc1 (centres undefined)	-4.35%
CN1[C@@H]2C[C@@H](O)C[C@H]1[C@@H]1O[C@@H]12	91.4%
O=C(/C=C/c1cccc(F)c1)NC1CC1	52.8%
COc1cc(/C=C/C(N)=O)cc(OC)c1OC	13.3%
CCOC(=O)C(=O)Nc1cccc(OC)c1C(N)=O	24.8%
CCc1oc2ccccc2c1C(=O)c1ccc(OCC(=O)O)cc1	-6.7%
Cc1cccc(NC(=O)N[C@@H]2N=C(c3ccccc3)c3ccccc3N(C)C2=O)c1	10.7%
NC(=O)c1nc(Nc2ccccc2)sc1NC(=O)C1CCCCC1	11.1%
O=C1N[C@@H]2[C@@H](O)[C@@H](O)[C@H](O)[C@@H](CO)N2C1=O	-6.81%
O=C(NCCN1CCC(n2c(=O)[nH]c3ccccc32)CC1)c1cc2cc(F)ccc2[nH]1	22.7%
O=C(O)c1cc(/N=N/c2ccc(O)c(C(=O)O)c2)ccc1O	98.2%
c1ccc(CNc2ncnc3[nH]cnc23)cc1	3.46%
CC1(C)CCC(C)(C)c2cc(C#Cc3ccc(C(=O)O)cc3)ccc21	-3.59%
Cn1nnc(-c2ccc(-c3ccc(N4C[C@H](COP(=O)(O)O)OC4=O)cc3F)cn2)n1	-2.24%
COC(=O)c1cc2c(C(F)(F)F)cc(-c3ccccc3)cc2n1O	16.7%
O=C(Nc1ccc(S(=O)(=O)Nc2ccccc2Cl)c(Cl)c1)c1ccccn1	50.8%
CC(C)COC(=O)c1ccc(N)cc1	82.8%
COc1cc(N2CCN(C)CC2)ccc1Nc1ncc2c(n1)N(C)c1ccccc1C(=O)N2C	0.79%
CON(C)C(=O)[C@H](O)[C@H](Cc1ccccc1)NC(=O)c1cc2cc(Cl)ccc2[nH]1	5.68%
Fc1ccccc1CNCc1ccc(-c2ccnc3[nH]ccc23)cc1	44.7%
C[C@H]1C[C@@H]2[C@H]([C@@H](O)C[C@@]3(C)[C@H]2CC[C@]3(O)C(=O)COC(=O)CCC(=O)O)[C@@]2(C)C=CC(=O)C=C12	27.4%
CCCCN(CC)c1c([N+](=O)[O-])cc(C(F)(F)F)cc1[N+](=O)[O-]	10.6%
Cc1nc2c(c(=O)[nH]1)CSCC2	36%

Structure (SMILES)	inhibition
C=C1C[C@@]2(O)O[C@@]3(C[C@H]2C(C)C)[C@@H](C)CC[C@@H]13	20.2%
CNc1ccc([N+](=O)[O-])cc1-n1cnc(-c2ccc(C(F)(F)F)cc2)c1	-2.07%
CCOc1ccc(/C=C2\NCCc3cc(OCC)c(OCC)cc32)cc1OCC	7.94%
O=C(O)c1ccc(N2N=C(Cc3ccccc3)/C(=C\c3ccc(-c4ccccc4F)o3)C2=O)cc1	5.2%
NC(Cc1ccc(O)cc1)C(=O)O (racemic)	12.8%
CCN(CC)CCNC(=O)c1ccccc1I	13.2%
Cc1cc(Nc2ncnc3ccc(-c4ccc(CNCCS(C)(=O)=O)o4)cc23)ccc1Oc1ccn2ncnc2c1	2.93%
C[C@H](Oc1cc(-c2cnn(C3CCNCC3)c2)cnc1N)c1c(Cl)ccc(F)c1Cl	-7.32%
CN1CC[C@@H](NC(=O)Nc2ccc(C#N)cc2)C[C@@H]1c1nc2ccccc2[nH]1	-9.46%
O=C(NCc1cccc(O)c1)Nc1nc(-c2ccncc2)cs1	3.24% and 13.9%
CC(=O)OC[C@H]1O[C@@](COC(C)=O)(O[C@H]2O[C@H](COC(C)=O)[C@@H](OC(C)=O)[C@H](OC(C)=O)[C@H]2OC(C)=O)[C@@H](OC(C)=O)[C@@H]1OC(C)=O	102%
C[C@]12CCC(=O)C=C1CC[C@@H]1[C@@H]2[C@@H](O)C[C@]2(C)C(=O)CC[C@@H]12	-0.5%
O=C(/C=C/c1ccc2ccccc2n1)c1ccncc1	91.9%
Nc1c(S(=O)(=O)O)cc(Nc2cccc3ccccc23)c2c1C(=O)c1ccccc1C2=O	30.6%
O=C1C(=Cc2cccnc2)C(=O)c2ccccc21	27.6%
CC1(CN)Cc2ccccc2C1	0.58%
c1cc(-c2cnn3cc(-c4ccc(OCCN5CCCCC5)cc4)cnc23)ccn1	69.7%
NC(=O)c1ncn([C@@H]2O[C@H](CO)[C@@H](O)[C@H]2O)n1	-7.83%
NS(=O)(=O)Oc1ccc2c3c(c(=O)oc2c1)CCCCC3	91.6%
CCOC(=O)[C@H](CCc1ccccc1)N[C@@H](C)C(=O)N1C(=O)N(C)C[C@H]1C(=O)O	15.9%
CCn1c(=O)n(C2=C(CO)CN(CC3CCCCCCC3)CC2)c2ccccc21	-8.59%
CN(C)CCN1C(=O)c2cccc3cc(NC(N)=O)cc(c23)C1=O	-8.72%
CC(C)[C@@H](C)/C=C/[C@@H](C)[C@H]1CC[C@H]2C3=CC=C4C[C@@H](O)CC[C@]4(C)[C@H]3CC[C@]12C	26.6%
O[AsH]O[AsH]O (centres undefined)	-5.16%

Structure (SMILES)	inhibition
COc1ccc(-n2nc3c4c([nH]cc-3c2=O)CCCCC4)cc1	40.9%
CC(=O)Oc1ccccc1C(=O)Nc1ncc([N+](=O)[O-])s1	103%
COc1cc2c(cc1OC(C)C)[C@H](c1ccc(Cl)cc1)N(c1ccc(N(C)C[C@H]3CC[C@H](N4CCN(C)C(=O)C4)CC3)cc1)C(=O)C2	17.5%
CNC1CC(c2ccc(Cl)c(Cl)c2)c2ccccc21 (centres undefined)	30.3%
C[C@@H]1CC2C3CCC4=CC(=O)C=C[C@]4(C)[C@@]3(F)[C@@H](O)C[C@]2(C)[C@H]1C(=O)CO (some centres undefined)	6.55%
CC(C)(C)c1ccc(C(=O)Nc2cn3cc(-n4ccnc4)ccc3n2)cc1	101%
O=C(Oc1cccc2cccnc12)c1ccccc1	87.1%
O=C(O)CNC(=O)c1ccccc1I	36.6%
COC1[C@@H](O)[C@@H](O)C(O)[C@H](O)[C@H]1O (some centres undefined)	-3.32%
N=C(N)Nc1ccc(C(=O)Oc2ccc3cc(C(=N)N)ccc3c2)cc1	29.9%
Cc1cc(C)nc(NS(=O)(=O)c2ccc(NC(=S)NC(=O)COc3ccc(Br)cc3Cl)cc2)n1	19.5%
CCC(=O)NO	83.8%
CCC[C@H](N[C@@H](C)C(=O)N1[C@H](C(=O)O)C[C@@H]2CCCC[C@@H]21)C(=O)O	-9.35%
Cc1ccc(C)c(C(O)CNC(C)C)c1 (centres undefined)	7.8%
CN(C)C(=O)CCSC(SCCC(=O)O)c1cccc(/C=C/c2ccc3ccc(Cl)cc3n2)c1 (centres undefined)	10.8%
Cc1cccc(Oc2cnc(=O)[nH]c2)c1	16.9%
CN1[C@@H]2CC[C@H]1C[C@@H](OC(=O)N1Cc3ccccc3NC1=O)C2	-7.98%
COc1nc2ccc(Br)cc2cc1[C@@H](c1ccccc1)[C@@](O)(CCN(C)C)c1cccc2ccccc12	73.7%
O=C(/C=C/c1ccc2ccc(C(F)(F)F)cc2n1)c1ccncc1	36.8%
Cc1cc(SCc2sc(-c3ccc(C(F)(F)F)c(F)c3)nc2C)ccc1OCC(=O)O	66.5%
O=C(Nc1ccc(S(=O)(=O)C(F)(F)F)cc1)C1=CCN(c2ncccc2C(F)(F)F)CC1	8.48%
Cc1cc(Nc2ncnc3ccc(NC4=NC(C)(C)CO4)cc23)ccc1Oc1ccn2ncnc2c1	-3.24%
Cc1cc(/C=C2\SC(=O)N(c3ccccc3)C2=O)c(C)n1-c1cccnc1	96.7%
NC(=O)c1cccc(-c2cccc(OC(=O)NC3CCCCC3)c2)c1	95.1%

Structure (SMILES)	inhibition
C[C@]12CC[C@H]3[C@@H](CCC4=CC(=O)CC[C@@]43C)[C@@H]1CC[C@@H]2C(=O)CO	32.2%
c1ccc(C2(c3ccccc3)CC2=C2NCCN2)cc1	17%
O=C(O)c1ccccc1NC(=O)C12CC3CC(CC(C3)C1)C2	8.92%
CC(=O)Nc1ccc(Cc2ccc(NC(C)=O)cc2)cc1	37.1%
O=c1[nH]c(CCl)nc2sc3c(c12)CCCC3	83.4%
CN/C(=N\S(=O)(=O)c1ccc(Cl)cc1)N1CC(c2ccccc2)C(c2ccc(Cl)cc2)=N1 (racemic)	9.02%
CCOC(=O)[C@@](C)(N)Cc1ccc(O)c(O)c1	35%
COc1cc(OC)nc(O[C@H](C(=O)O)C(OC)(c2ccccc2)c2ccccc2)n1	-2.76%
COc1ccc(C2CNC(=O)NC2)cc1O[C@H]1C[C@@H]2CC[C@H]1C2	6.99%
CN(CCOP(=O)(O)O)C(=N)N	20.7%
O=C(Nc1ccncc1)C(=O)c1cn(Cc2ccc(Cl)cc2)c2ccccc12	11.2%
CN(C)c1cccc(Oc2cnc(Nc3cccc(O)c3)nc2)c1	30.8%
O=C(O)[C@@H](O)[C@@H](O)[C@H](O)[C@@H](O)C(=O)O	1.05%
N#CCC(=O)c1ccccc1	19.1%
COc1cccc2c1C(=O)c1c(O)c3c(c(O)c1C2=O)C[C@@](O)(C(=O)CO)C[C@@H]3O[C@H]1C[C@H](N2CCO[C@H](OC)C2)[C@H](O)[C@H](C)O1	43.2%
Oc1cccc(Nc2ccc(Nc3cccc(O)c3)nn2)c1	79.8%
CCCCCCCCCCCCCCCc1cccc(OCC(=O)NCCO)c1	-3.57%
N[C@@H]1CCN(c2cccnc2)C1	18.5%
CCCCC(F)(F)[C@@]1(O)CC[C@H]2[C@@H](CC(=O)[C@@H]2CCCCCCC(=O)O)O1	26.8%
O=C(O)Cc1ccc2c(c1)C(=O)c1ccccc1CO2	75%
CCc1c2c(nc3ccc(OC(=O)N4CCC(N5CCCCC5)CC4)cc13)-c1cc3c(c(=O)n1C2)COC(=O)[C@]3(O)CC	-2.26%
CCc1c(C(=O)C(N)=O)c2c(OCC(=O)O)cccc2n1Cc1ccccc1	20%
